Out of some 48,000 compounds screened, about 13,000 (27%) showed an effect of 50% or more. The list shows a part of the results.
test system: Wolbachia pipientis; assay: Anti-Wolbachia Cell-Based Screen; format: functional; parameters: scale not given: in the data most compounds retested in dose-response had high values; conditions: 5 µM

Compound	Percent Effect
Cn1ncc2c1CCCC2NCc1ccc(Cl)s1 (stereo not drawn)	-1.294%
CNC(=O)c1cccc(NC(=O)NCc2ccccc2)c1C	3.946%
O=C(CC1CCc2ccccc21)NC1(C(=O)O)CCOCC1 (stereo not drawn)	-1.321%
Cc1cc(CNC(=O)c2ccc(F)c(COCC3CC3)c2)no1	7.35%
Cc1n[nH]c(C)c1C1COCCN1C(=O)c1cc(Cl)c[nH]1 (stereo not drawn)	-20.41%
CC(C)Cc1cc(C(=O)N2CCC(Cc3cnn(C)c3)C2)cc(O)n1 (stereo not drawn)	0.7528%
c1cnnc(N2CCCC(NCc3nc(-c4cccs4)no3)C2)c1 (stereo not drawn)	-0.05894%
Cc1cnn(C2CCCN(C(=O)c3cn(-c4ccccc4)nn3)C2)c1 (stereo not drawn)	117.4%
CCS(=O)(=O)N1CCN(C(C)c2ccccc2OC)CC1 (stereo not drawn)	10.43%
COc1cccc(C(C)N2CCN(S(=O)(=O)CCCF)CC2)c1 (stereo not drawn)	11.55%
Cn1ccc(C2CCCCN2C(=O)c2cccc(-n3cccn3)c2)n1 (stereo not drawn)	-0.8494%
c1cnc(NCc2noc3c2CN(C2CCOC2)CC3)nc1 (stereo not drawn)	-0.4343%
Cc1ccc(OCCN(C)C(C)c2cccc(S(N)(=O)=O)c2)cc1 (stereo not drawn)	121.8%
COCCNC(=O)C(C)n1nc(-c2ccco2)cc(N)c1=O (stereo not drawn)	94.6%
Cc1ccoc1C(=O)N1C[C@@H]2COC[C@]2(COCc2cccnc2)C1.O=C(O)C(F)(F)F	-8.448%
CCCNC(=O)CNc1cc(C(=O)NCC(F)(F)F)cc(F)c1C	-0.1534%
CCOc1ccc(SCCS(=O)(=O)CC)cc1	102.3%
C=Cc1ccc(C(=O)N2CCCC(Nc3ccc(F)c(F)c3)C2)cc1 (stereo not drawn)	-24.37%
O=C(c1ccccc1F)N1CCOC(c2nc(-c3ncccn3)no2)C1 (stereo not drawn)	128.4%
O=C(NS(=O)(=O)c1ccccc1Cl)c1cccc2c1OCCO2	-4.478%
CCc1sc(-c2nnc(CNC(C)Cn3cccn3)o2)cc1C (stereo not drawn)	-4.192%
Cc1nc(CNCC2CN(C3CC3)CCO2)cs1 (stereo not drawn)	87.5%
COc1cc(F)ccc1N(C)Cc1cccnc1	-2.533%
CCN(CC)[C@@H]1CN(Cc2ccc(C)o2)[C@@H]2CCCO[C@H]12	-8.708%
CNC(=O)NCCc1csc2ccccc12	-2.127%

Compound	Percent Effect
Cc1nc(C)n(CC2CN(CCCOc3ccccc3C)CCO2)n1 (stereo not drawn)	-2.427%
CC1(Cc2ccc(F)cc2)Cc2cc(C(=O)NCCO)ccc2O1 (stereo not drawn)	96.1%
CS(=O)(=O)N1CCN2C(=O)N(C3CCOCC3)C[C@H]2C1	-10.83%
Cc1csc(CNC(=O)N(C)Cc2cnn(C)c2)n1	7.256%
CCN1CCC(NC(=O)CN2CCCC2Cn2nc(C)cc2C)CC1 (stereo not drawn)	-4.017%
O=C(CCc1nc(Cl)n[nH]1)NC1CCCN(CC2CCCCC2)C1 (stereo not drawn)	-7.697%
Cc1nc[nH]c1CN1CCn2nc(CN3Cc4ccccc4C3)cc2C1	5.533%
COC(=O)c1cccc(S(=O)(=O)NC(=O)COC2CCCCC2)c1	108.7%
COC(=O)c1ccc(C(=O)NS(=O)(=O)c2cncc(Br)c2)cc1	-17.99%
O=C(Cc1ccccc1F)NCC1CCN(CCc2ccccc2)C1 (stereo not drawn)	-7.846%
CN(Cc1nnc(C2CC2)o1)C1CCN(CCCc2cnn(C)c2)C1 (stereo not drawn)	3.532%
CCN1CC(COC(C)(C)C)Oc2ccncc2S1(=O)=O (stereo not drawn)	103.5%
Cn1c(Nc2cn[nH]c2)c(C#N)c(=O)n(C)c1=O	-4.688%
Cc1nc2ccccn2c1CN1C[C@@H](CN(C)CCO)[C@@H](CO)C1	-4.106%
COCCN1CCC(CNC(=O)C2(c3ccc(F)cc3)CCC2)CC1	107%
CS(=O)(=O)N[C@@H]1CCN(Cc2cccnc2)[C@H]1Cc1ccccc1.O=C(O)C(F)(F)F.O=C(O)C(F)(F)F	1.711%
Cc1cnn(CC2CCCCN2Cc2ncc(C(C)(C)C)o2)c1 (stereo not drawn)	103.7%
CN1CCC(Cc2cc(N(C)C)ncn2)C1 (stereo not drawn)	110.8%
Cc1cc(N2CCCC(N(C)C)C2)n2nccc2n1 (stereo not drawn)	14.85%
Cc1cc(=O)n2c(n1)SCC2CC(=O)NCc1cc(-c2ccco2)on1 (stereo not drawn)	1.39%
Cc1nc2c(c(N3CCN(Cc4ccco4)CC3)n1)CCNCC2	3.397%
CN(C)C1CCCN(C(=O)NCCNC(=O)C2CCCCC2)C1 (stereo not drawn)	2.915%
COc1ccccc1CC(=O)NS(=O)(=O)c1cncc(Br)c1	1.416%
CCSc1ccc(C(C)NC(=O)CNS(C)(=O)=O)cc1 (stereo not drawn)	4.212%
Cl.O=C(NCCn1nc(C2CCNC2)c2cccnc21)C1CCC1 (stereo not drawn)	119.3%

Compound	Percent Effect
CC(C)c1nc(C2CCCN2CCc2ccncc2)no1 (stereo not drawn)	-3.016%
CC(C)n1cnnc1CN1CCC2(CCCN(C3CCCCC3)C2=O)C1 (stereo not drawn)	113.2%
Cc1nn(C)c(Cl)c1C1CCCN1C(=O)c1cnc[nH]1 (stereo not drawn)	106.1%
Cc1cc(N2CCC(O)(C(=O)O)CC2)nc2ccccc12	-10.2%
CN(C)CCOCC1CN(Cc2ccccn2)Cc2nnn(C)c21.O=C(O)C(F)(F)F.O=C(O)C(F)(F)F.O=C(O)C(F)(F)F (stereo not drawn)	99.25%
Cc1nccn1-c1cc(CNC(=O)C2CCC(=O)N2)ccn1 (stereo not drawn)	-0.872%
CC(C)(C)c1ncc2c(n1)CN(C(=O)c1ccc(C#N)nc1)C2	-2.492%
CCCN(Cc1cnc2ccccc2n1)Cc1ccccc1OC	-2.298%
CCn1cc(NC(=O)NCC2(N3CCOCC3)CCSC2)cn1 (stereo not drawn)	-22.54%
CC(=O)Nc1c(C)noc1/C=C\c1ccc(S(=O)(=O)N2CCCC2)cc1	101.8%
Cc1cccc(OCC(O)CN2CCC(Cn3cccn3)CC2)c1 (stereo not drawn)	104.3%
NC(=O)CC1CCN(C(=O)NCC2(c3ccccc3F)CC2)CC1	3.443%
N#Cc1cccc(N2CCC3(CCC(=O)N(CC(N)=O)C3)CC2)n1	-17.91%
Cn1cc(C2CCCN2CCCc2nc(-c3cccs3)no2)cn1 (stereo not drawn)	7.461%
N#Cc1cn[nH]c1NCc1cc(Br)ccc1O	83.36%
O=C(c1ccco1)N1CCc2onc(CN3CCCC3)c2C1	-15.89%
COc1cc(CNC2CCCN(c3cccnn3)C2)cc2c1OCO2 (stereo not drawn)	-1.044%
Cn1nccc1C(=O)N1CCN(C(=O)C2CCC2)[C@@H]2CS(=O)(=O)C[C@@H]21	-1.449%
CC(C)[C@@H]1CN(CCCOc2ccc(F)cc2)C[C@H]1NS(C)(=O)=O	10.36%
CCOCCn1nc(C)cc1C(=O)N1CC(C)(C)[C@@](C)(O)C1	-27.83%
CCCn1[nH]cc/c1=N\C(=O)CN1CCc2c(nc(C(C)C)n2C)C1	-3.864%
Cc1ccc(C(=O)N2C[C@H]3CCC[C@@]3(COCc3ccncc3)C2)cn1.O=C(O)C(F)(F)F.O=C(O)C(F)(F)F	-7.119%
O=C(O)c1nnn(Cc2cccc(C(F)(F)F)c2)c1-c1ccncc1	-2.735%
